From PubChem BioAssay AID1159580 (chemical genetic matrix, 2015)
About 2,000 (36%) of roughly 5,500 compounds were called active. Roughly 18% stayed inconclusive and do not appear here. No stated cut-off is given here; in the data, active means normalized growth mostly below about 0.91 (no sharp cut-off); inconclusive means no clear call, values can overlap the other calls; inactive means mostly above about 0.92. The list shows a part of the results.

Assay: chemical genetic growth profiling, strain panel (AID 1159580);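 further: tested at 20 µM; growth read once vehicle control cultures reached saturation at 30 °C; 1 = growth at the plate median or of vehicle wells; lower values mean less growth of the strain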
Settings: growth OD

Measured: normalized growth

C=C1CCC2C(CC2(C)C)C(=C)CC/C1=N\O (centres undefined)
active: S. cerevisiae deletion strains, locus YKL009W, strain mrt4, active compounds read low 0.879 | S. cerevisiae deletion strains, locus YKR001C, strain vps1, active compounds read low 0.703 | S. cerevisiae deletion strains, locus YLR039C, strain RIC1, active compounds read low 0.441 | S. cerevisiae deletion strains, locus YLR262C, strain YPT6, active compounds read low 0.393 | S. cerevisiae deletion strains, locus YLR342W, strain FKS1 (second series), active compounds read low 0.694 | S. cerevisiae deletion strains, locus YML032C, strain rad52, active compounds read low 0.89 | S. cerevisiae deletion strains, locus YMR307W, strain GAS1, active compounds read low 0.423 | S. cerevisiae deletion strains, locus YNL298W, strain CLA4, active compounds read low 0.878 | S. cerevisiae deletion strains, locus YNL307C, strain MCK1, active compounds read low 0.683 | S. cerevisiae deletion strains, locus YOR184W, strain ser1, active compounds read low 0.697
inactive: S. cerevisiae deletion strains, locus YJL187C, strain SWE1, active compounds read low 1.01 | S. cerevisiae deletion strains, locus YJR043C, strain POL32, active compounds read low 0.905 | S. cerevisiae deletion strains, locus YJR075W, strain HOC1, active compounds read low 0.894 | S. cerevisiae deletion strains, locus YKL068W, active compounds read low 0.996 | S. cerevisiae deletion strains, locus YKL085W, strain MDH1 (second series), active compounds read low 0.972 | S. cerevisiae deletion strains, locus YKL085W, strain MDH1, active compounds read low 0.972 | S. cerevisiae deletion strains, locus YKL160W, strain elf1, active compounds read low 1 | S. cerevisiae deletion strains, locus YKL190W, strain CNB1, active compounds read low 1.01 | S. cerevisiae deletion strains, locus YKR026C, strain gcn3, active compounds read low 0.998 | S. cerevisiae deletion strains, locus YKR091W, strain srl3, active compounds read low 0.995 | S. cerevisiae deletion strains, locus YLL001W, strain dnm1, active compounds read low 1.01 | S. cerevisiae deletion strains, locus YLL026W, active compounds read low 0.999 | S. cerevisiae deletion strains, locus YLL041C, strain sdh2, active compounds read low 0.994 | S. cerevisiae deletion strains, locus YLR027C, strain aat2, active compounds read low 1 | S. cerevisiae deletion strains, locus YLR058C, strain SHM2, active compounds read low 1.01 | S. cerevisiae deletion strains, locus YLR102C, strain apc9, active compounds read low 1.01 | S. cerevisiae deletion strains, locus YLR221C, strain rsa3, active compounds read low 0.983 | S. cerevisiae deletion strains, locus YLR258W, strain gsy2, active compounds read low 1.01 | S. cerevisiae deletion strains, locus YLR262C, strain YPT6 (second series), active compounds read low 0.966 | S. cerevisiae deletion strains, locus YLR268W, strain sec22, active compounds read low 0.936 | S. cerevisiae deletion strains, locus YLR320W, strain mms22, active compounds read low 0.984 | S. cerevisiae deletion strains, locus YLR330W, strain CHS5, active compounds read low 1.01 | S. cerevisiae deletion strains, locus YLR342W, strain FKS1, active compounds read low 1.01 | S. cerevisiae deletion strains, locus YLR357W, strain rsc2, active compounds read low 1.03 | S. cerevisiae deletion strains, locus YLR370C, strain arc18, active compounds read low 0.996 | S. cerevisiae deletion strains, locus YLR371W, strain rom2, active compounds read low 0.994 | S. cerevisiae deletion strains, locus YLR384C, strain iki3, active compounds read low 0.992 | S. cerevisiae deletion strains, locus YLR418C, strain cdc73, active compounds read low 0.847 | S. cerevisiae deletion strains, locus YML016C, strain PPZ1, active compounds read low 0.999 | S. cerevisiae deletion strains, locus YML120C, strain ndi1, active compounds read low 1.01 | S. cerevisiae deletion strains, locus YML124C, strain tub3, active compounds read low 0.99 | S. cerevisiae deletion strains, locus YMR058W, strain fet3, active compounds read low 1.01 | S. cerevisiae deletion strains, locus YMR078C, strain ctf18, active compounds read low 0.978 | S. cerevisiae deletion strains, locus YMR125W, strain sto1, active compounds read low 1.03 | S. cerevisiae deletion strains, locus YMR129W, active compounds read low 1 | S. cerevisiae deletion strains, locus YMR205C, strain PFK2, active compounds read low 0.992 | S. cerevisiae deletion strains, locus YMR223W, strain ubp8, active compounds read low 0.906 | S. cerevisiae deletion strains, locus YMR231W, strain pep5, active compounds read low 0.997 | S. cerevisiae deletion strains, locus YMR263W, strain SAP30, active compounds read low 0.962 | S. cerevisiae deletion strains, locus YNL067W, strain RPL9B, active compounds read low 0.942 | S. cerevisiae deletion strains, locus YNL071W, strain lat1, active compounds read low 1 | S. cerevisiae deletion strains, locus YNL128W, strain TEP1, active compounds read low 0.964 | S. cerevisiae deletion strains, locus YNL153C, strain GIM3, active compounds read low 0.972 | S. cerevisiae deletion strains, locus YNL209W, strain ssb2, active compounds read low 1 | S. cerevisiae deletion strains, locus YNL233W, strain BNI4, active compounds read low 0.892 | S. cerevisiae deletion strains, locus YNL248C, strain rpa49, active compounds read low 1 | S. cerevisiae deletion strains, locus YNL250W, strain rad50, active compounds read low 0.991 | S. cerevisiae deletion strains, locus YNL271C, strain bni1, active compounds read low 0.969 | S. cerevisiae deletion strains, locus YNL322C, strain KRE1 (second series), active compounds read low 0.983 | S. cerevisiae deletion strains, locus YNL322C, strain KRE1, active compounds read low 0.988 | S. cerevisiae deletion strains, locus YNR049C, strain mso1, active compounds read low 0.997 | S. cerevisiae deletion strains, locus YNR052C, strain pop2, active compounds read low 0.944 | S. cerevisiae deletion strains, locus YOL006C, strain TOP1, active compounds read low 0.725 | S. cerevisiae deletion strains, locus YOL012C, strain htz1 1.35 | S. cerevisiae deletion strains, locus YOL147C, strain pex11, active compounds read low 0.983 | S. cerevisiae deletion strains, locus YOR001W, strain rrp6, active compounds read low 0.985 | S. cerevisiae deletion strains, locus YOR061W, strain CKA2, active compounds read low 0.997 | S. cerevisiae deletion strains, locus YOR069W, strain VPS5, active compounds read low 1.01 | S. cerevisiae deletion strains, locus YOR070C, strain gyp1, active compounds read low 0.991 | S. cerevisiae deletion strains, locus YOR080W, strain dia2, active compounds read low 1.01 | S. cerevisiae deletion strains, locus YOR083W, strain WHI5, active compounds read low 0.989 | S. cerevisiae deletion strains, locus YOR106W, strain vam3, active compounds read low 1 | S. cerevisiae deletion strains, locus YOR136W, strain idh2, active compounds read low 0.972 | S. cerevisiae deletion strains, locus YOR144C, strain elg1, active compounds read low 0.976 | S. cerevisiae deletion strains, locus YOR265W, strain rbl2, active compounds read low 0.993 | S. cerevisiae deletion strains, locus YOR270C, strain vph1, active compounds read low 0.987 | S. cerevisiae deletion strains, locus YOR290C, strain snf2, active compounds read low 0.972 | S. cerevisiae deletion strains, locus YOR316C, strain cot1, active compounds read low 1 | S. cerevisiae deletion strains, locus YPL051W, strain arl3, active compounds read low 1.03 | S. cerevisiae deletion strains, locus YPL055C, strain LGE1, active compounds read low 0.844 | S. cerevisiae deletion strains, locus YPL078C, strain atp4, active compounds read low 1 | S. cerevisiae deletion strains, locus YPL106C, strain sse1, active compounds read low 1.05 | S. cerevisiae deletion strains, locus YPL240C, strain hsp82, active compounds read low 1 | S. cerevisiae deletion strains, locus YPR119W, strain clb2, active compounds read low 0.983 | S. cerevisiae deletion strains, locus YPR141C, strain kar3, active compounds read low 1.01 | S. cerevisiae deletion strains, locus YPR163C, strain tif3, active compounds read low 0.996 | S. cerevisiae deletion strains, locus YPR167C, strain met16, active compounds read low 0.993 | S. cerevisiae deletion strains, strain wtn01, active compounds read low 0.915 | S. cerevisiae strains, strain wild type, active compounds read low 0.982
